Drawing on ChEMBL document CHEMBL3988442, “University of Dundee, Small-Polar-MMV Screening Library” (2021), this text covers Percent Effect for ten compounds.

For some assays here: Results with a measured potency or affinity are listed apart.

What all share (set-up): scale not given: direction of the effect not stated beside the values
In assay [1] the target is Protein translocase subunit SecA (Escherichia coli (strain K12)) (UniProt P10408). Kind of assay: Assay to Identify E. coli SecA ATPase Inhibitors. Format: functional. Particulars: 30 µM.
Chain of Protein translocase subunit SecA (Escherichia coli (strain K12)) (P10408 whole entry): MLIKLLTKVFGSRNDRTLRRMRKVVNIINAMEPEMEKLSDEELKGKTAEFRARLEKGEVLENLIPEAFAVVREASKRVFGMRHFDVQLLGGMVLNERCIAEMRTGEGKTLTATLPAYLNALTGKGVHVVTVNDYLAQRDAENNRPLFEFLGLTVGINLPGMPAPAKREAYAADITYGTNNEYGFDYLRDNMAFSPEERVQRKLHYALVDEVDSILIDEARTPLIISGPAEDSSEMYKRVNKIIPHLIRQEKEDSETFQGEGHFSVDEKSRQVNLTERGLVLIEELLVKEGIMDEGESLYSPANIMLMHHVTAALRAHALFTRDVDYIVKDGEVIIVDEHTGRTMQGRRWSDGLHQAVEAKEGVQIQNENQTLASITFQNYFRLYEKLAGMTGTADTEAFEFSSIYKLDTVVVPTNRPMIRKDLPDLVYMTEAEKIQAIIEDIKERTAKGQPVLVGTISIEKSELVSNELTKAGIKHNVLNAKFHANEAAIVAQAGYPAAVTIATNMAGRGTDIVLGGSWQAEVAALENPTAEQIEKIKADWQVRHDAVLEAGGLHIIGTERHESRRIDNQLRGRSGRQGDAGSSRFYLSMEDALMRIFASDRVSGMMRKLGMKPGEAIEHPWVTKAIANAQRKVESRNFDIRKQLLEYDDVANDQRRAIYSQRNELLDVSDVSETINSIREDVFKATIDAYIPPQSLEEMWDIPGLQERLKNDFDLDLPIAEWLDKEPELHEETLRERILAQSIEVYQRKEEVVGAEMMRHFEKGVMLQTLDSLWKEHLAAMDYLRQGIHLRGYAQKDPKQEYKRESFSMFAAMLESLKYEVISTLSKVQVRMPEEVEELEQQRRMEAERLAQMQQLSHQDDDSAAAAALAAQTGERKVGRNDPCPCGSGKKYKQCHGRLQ
The target of assay [2] is T1, Ubiquitin-activating enzyme e1, putative (Leishmania donovani (strain BPK282A1)) (UniProt E9BSI1).
T1 sequence (whole entry): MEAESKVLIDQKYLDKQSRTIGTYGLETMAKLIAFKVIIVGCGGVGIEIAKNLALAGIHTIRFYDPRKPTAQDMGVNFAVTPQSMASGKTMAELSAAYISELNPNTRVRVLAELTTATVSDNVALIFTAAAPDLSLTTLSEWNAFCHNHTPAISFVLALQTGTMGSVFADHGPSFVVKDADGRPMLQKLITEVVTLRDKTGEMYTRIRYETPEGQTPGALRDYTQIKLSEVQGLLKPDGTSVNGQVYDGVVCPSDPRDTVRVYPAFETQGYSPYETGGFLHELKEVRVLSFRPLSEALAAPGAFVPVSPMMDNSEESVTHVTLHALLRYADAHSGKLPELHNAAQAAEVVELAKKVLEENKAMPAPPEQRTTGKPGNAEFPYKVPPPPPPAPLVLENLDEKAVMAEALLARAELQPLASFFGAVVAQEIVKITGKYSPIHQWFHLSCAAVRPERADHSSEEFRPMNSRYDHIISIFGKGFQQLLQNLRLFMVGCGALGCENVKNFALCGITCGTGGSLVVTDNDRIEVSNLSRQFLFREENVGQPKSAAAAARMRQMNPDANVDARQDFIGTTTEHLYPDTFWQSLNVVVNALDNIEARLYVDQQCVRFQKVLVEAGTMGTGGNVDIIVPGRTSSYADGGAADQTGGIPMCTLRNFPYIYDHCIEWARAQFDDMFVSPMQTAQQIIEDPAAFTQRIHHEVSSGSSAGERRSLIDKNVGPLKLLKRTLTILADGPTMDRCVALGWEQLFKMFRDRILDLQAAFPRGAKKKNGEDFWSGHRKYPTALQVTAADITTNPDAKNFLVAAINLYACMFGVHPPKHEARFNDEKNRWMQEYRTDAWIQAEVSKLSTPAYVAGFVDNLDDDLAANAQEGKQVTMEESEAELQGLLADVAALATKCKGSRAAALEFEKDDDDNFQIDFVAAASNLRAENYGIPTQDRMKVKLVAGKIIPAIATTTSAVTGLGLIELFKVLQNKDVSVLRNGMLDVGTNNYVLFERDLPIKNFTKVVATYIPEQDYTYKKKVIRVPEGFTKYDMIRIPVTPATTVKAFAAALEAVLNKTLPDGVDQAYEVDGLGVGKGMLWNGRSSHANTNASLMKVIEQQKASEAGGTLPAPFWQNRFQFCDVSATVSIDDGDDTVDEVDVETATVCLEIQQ
Kind of assay: Leishmania donovani Ubiquitin Activating Enzyme (LdE1). It counts as functional. Particulars: 30 µM.

The target of assay [3] is AMP-activated protein kinase, AMPK (Homo sapiens) (UniProt P54646+O43741+P54619+Q9UGJ0+Q9Y478+Q13131+Q9UGI9). Kind of assay: AMP-dependent Kinase enzyme assay. An in vitro enzyme assay that detects ADP turnover that is directly proportional to AMPK activity. This uses naive AMPK that is activated during the assay with MK-8722. Particulars: 30 µM. Format: functional.
Assay [4] addresses Sialic acid-binding Ig-like lectin 9 (Homo sapiens) (UniProt Q9Y336). Briefly: Hs-Siglec9 ALPHAscreen SOP 20170721. The note with it: 10 µM.
Another assay has as its system Trypanosoma cruzi. Briefly: Trypanosoma cruzi phosphomannomutase and mannose-1-phosphate guanylyltransferase assay. Particulars: 10 µM. Format: functional.
For assay [5], the target named is T2, Arginase-2, mitochondrial (Homo sapiens) (UniProt P78540).
T2 sequence (whole entry): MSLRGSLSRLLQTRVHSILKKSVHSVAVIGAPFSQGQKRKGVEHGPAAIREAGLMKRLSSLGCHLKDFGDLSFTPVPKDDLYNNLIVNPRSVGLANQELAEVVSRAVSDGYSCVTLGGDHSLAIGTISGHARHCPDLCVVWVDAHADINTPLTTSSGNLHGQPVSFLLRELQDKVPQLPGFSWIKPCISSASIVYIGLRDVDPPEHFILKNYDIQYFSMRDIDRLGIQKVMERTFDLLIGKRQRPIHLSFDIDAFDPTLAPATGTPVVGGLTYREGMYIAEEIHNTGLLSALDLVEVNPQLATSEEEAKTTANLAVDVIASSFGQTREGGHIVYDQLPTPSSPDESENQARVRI
Briefly: in vitro enzyme assay to detect the production of urea directly proportional to the activity of Arginase II. Further: in the data most compounds retested in dose-response had high values. Format: functional. Particulars: 33.3 µM.

Assay [6] concerns the target T3, Proteasome subunit beta (Trypanosoma cruzi) (UniProt O96673).
T3 sequence (whole entry): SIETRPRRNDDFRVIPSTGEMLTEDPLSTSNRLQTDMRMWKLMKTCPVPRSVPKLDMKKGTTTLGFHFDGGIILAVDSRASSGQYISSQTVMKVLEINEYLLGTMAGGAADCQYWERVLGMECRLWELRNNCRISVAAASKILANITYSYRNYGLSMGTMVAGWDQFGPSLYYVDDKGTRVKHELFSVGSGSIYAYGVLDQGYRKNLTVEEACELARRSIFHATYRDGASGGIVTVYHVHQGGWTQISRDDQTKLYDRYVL
Briefly: Trypanosoma cruzi proteasome chymotrypsin-like activity (TcProtChymo) assay. Further: in the data most compounds retested in dose-response had high values. Format: functional. Particulars: 9.37 µM.

The species named for the next assay is Homo sapiens. Briefly: To identify inhibition of the IFN signalling (Jak-Stat) pathway via expression of an eGFP reporter gene under the control of an IFN-stimulated response element (ISRE) containing MxA promoter. Format: functional. The note with it: 30 µM.
Assay [7] deals with T4, Tyrosyl-tRNA synthetase, putative (Trypanosoma cruzi (strain CL Brener)) (UniProt Q4DSP6).
T4 sequence (whole entry): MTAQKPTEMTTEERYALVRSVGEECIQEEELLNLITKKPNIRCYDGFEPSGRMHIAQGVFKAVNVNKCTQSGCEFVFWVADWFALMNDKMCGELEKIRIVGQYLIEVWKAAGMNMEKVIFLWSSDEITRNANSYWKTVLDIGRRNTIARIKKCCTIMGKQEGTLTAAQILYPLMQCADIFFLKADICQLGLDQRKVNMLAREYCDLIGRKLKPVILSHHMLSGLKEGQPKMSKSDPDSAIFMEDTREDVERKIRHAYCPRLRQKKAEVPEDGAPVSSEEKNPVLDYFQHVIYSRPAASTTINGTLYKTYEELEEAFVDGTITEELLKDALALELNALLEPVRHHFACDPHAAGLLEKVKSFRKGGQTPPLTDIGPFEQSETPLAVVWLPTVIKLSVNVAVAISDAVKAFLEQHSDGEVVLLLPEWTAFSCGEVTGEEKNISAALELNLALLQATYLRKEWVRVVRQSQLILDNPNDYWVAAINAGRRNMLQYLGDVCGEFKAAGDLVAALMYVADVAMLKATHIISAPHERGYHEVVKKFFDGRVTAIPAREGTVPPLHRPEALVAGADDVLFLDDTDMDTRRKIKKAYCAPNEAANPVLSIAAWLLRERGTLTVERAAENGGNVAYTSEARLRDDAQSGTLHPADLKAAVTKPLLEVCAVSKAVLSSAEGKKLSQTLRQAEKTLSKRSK
Briefly: Trypanosoma cruzi tyrosyl tRNA synthetase (TcYRS) _High Tyrosine SOP. Further: in the data most compounds retested in dose-response had high values. It counts as functional. Particulars: 30 µM.

In assay [8] the target is T4, Tyrosyl-tRNA synthetase, putative (Trypanosoma cruzi (strain CL Brener)). Kind of assay: Trypanosoma cruzi tyrosyl tRNA synthetase (TcYRS) SOP. It counts as functional. Particulars: 30 µM.
The target in assay [9] is Chromo domain-containing protein 1 (Saccharomyces cerevisiae (strain ATCC 204508 / S288c) (Baker's yeast)) (UniProt P32657). Briefly: ScCHD-1 Enzyme Inhibition Assay. Further: in the data most compounds retested in dose-response had high values. Format: functional. The note with it: 30 µM.
Chain of Chromo domain-containing protein 1 (Saccharomyces cerevisiae (strain ATCC 204508 / S288c) (Baker's yeast)) (P32657 whole entry, the tested form may be a part): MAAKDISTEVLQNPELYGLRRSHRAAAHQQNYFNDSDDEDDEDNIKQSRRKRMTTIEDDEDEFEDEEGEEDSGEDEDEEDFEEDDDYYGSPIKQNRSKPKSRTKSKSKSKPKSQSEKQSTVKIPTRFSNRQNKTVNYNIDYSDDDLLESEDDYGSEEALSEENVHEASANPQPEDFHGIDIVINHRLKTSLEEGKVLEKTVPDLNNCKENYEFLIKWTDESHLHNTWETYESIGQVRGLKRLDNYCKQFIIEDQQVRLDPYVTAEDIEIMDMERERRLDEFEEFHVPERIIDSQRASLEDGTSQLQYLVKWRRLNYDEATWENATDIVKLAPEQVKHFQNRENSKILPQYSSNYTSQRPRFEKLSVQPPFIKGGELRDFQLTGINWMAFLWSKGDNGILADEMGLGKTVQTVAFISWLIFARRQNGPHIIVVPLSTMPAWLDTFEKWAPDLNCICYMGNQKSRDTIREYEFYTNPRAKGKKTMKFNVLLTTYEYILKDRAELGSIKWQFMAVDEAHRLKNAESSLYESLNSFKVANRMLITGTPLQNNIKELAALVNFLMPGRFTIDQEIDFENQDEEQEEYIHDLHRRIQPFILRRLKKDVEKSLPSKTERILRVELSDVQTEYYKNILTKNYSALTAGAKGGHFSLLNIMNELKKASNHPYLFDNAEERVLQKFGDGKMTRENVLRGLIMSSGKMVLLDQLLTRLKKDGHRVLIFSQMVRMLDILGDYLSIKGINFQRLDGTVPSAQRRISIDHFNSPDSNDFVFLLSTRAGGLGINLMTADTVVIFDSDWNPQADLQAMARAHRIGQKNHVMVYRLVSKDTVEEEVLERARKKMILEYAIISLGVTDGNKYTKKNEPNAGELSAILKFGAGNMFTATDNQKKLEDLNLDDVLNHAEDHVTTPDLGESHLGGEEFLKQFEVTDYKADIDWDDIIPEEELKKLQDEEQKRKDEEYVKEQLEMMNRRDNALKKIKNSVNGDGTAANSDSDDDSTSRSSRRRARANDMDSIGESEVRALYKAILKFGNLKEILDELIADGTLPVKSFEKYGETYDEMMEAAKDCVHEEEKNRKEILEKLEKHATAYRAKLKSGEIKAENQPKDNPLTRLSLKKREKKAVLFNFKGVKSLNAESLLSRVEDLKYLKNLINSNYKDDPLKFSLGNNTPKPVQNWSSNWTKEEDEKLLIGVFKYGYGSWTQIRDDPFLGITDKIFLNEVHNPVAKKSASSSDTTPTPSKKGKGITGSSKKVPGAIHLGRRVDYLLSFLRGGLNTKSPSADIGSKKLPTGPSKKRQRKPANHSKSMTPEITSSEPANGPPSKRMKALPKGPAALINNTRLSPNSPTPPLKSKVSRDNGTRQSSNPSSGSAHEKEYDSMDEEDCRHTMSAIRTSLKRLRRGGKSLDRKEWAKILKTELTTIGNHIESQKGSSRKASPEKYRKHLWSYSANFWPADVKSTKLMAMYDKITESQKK

Chain of Sialic acid-binding Ig-like lectin 9 (Homo sapiens) (Q9Y336 whole entry): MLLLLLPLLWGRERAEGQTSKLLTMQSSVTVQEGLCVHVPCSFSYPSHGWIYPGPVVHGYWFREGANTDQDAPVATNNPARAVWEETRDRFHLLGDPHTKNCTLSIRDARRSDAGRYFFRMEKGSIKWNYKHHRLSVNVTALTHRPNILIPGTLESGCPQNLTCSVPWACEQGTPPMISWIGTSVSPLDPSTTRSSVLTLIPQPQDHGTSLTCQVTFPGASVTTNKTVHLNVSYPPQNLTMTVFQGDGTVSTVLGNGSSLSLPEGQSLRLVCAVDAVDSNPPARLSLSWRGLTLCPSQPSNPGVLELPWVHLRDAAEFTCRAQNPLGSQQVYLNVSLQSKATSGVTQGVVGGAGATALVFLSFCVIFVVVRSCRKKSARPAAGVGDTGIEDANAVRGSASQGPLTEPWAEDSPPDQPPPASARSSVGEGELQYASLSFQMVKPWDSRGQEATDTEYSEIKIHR

As to `Cc1ccn(-c2ccccc2NCc2ccccn2)n1`, the Percent Effect is -1.21% in [1]; 0% in [2]; 23.2% in [3]; 4.37% in assay [4]; 3.13% with Trypanosoma cruzi; 2.27% in assay [5]. For the same compound, the Percent Effect in [6] is 0.532%; in the assay filed under Homo sapiens, 2.69%; in assay [7], 4.3%; in assay [8], 10%; in [9] it was -1.77%.

On to `O=C(CCc1cnn(-c2ccccc2)c1)N1CCCC(n2cccn2)C1` (stereo not given), for which the Percent Effect in assay [1] is -2.31%; in assay [2] it was 10.5%; in [3], 2.58%; in assay [4], 12.9%; with Trypanosoma cruzi, 3.38%; in assay [5], 4.98%. In addition, the Percent Effect in assay [6] is 0.668%; in the assay listed under Homo sapiens, 14.7%; in [7] it was 8.33%; in [8], 17.1%; in [9] it was -11.6%.

As to `CCN(CC)CCNc1ncc(-c2cc(C)no2)c(-c2ccoc2C)n1`, the Percent Effect in assay [1] was -7.13%; in assay [2], 20.3%; in [3] it was 6.82%; in assay [4] it was 3.2%; with Trypanosoma cruzi, 2.77%; in assay [5], -3.94%. In addition, the Percent Effect in assay [6] is 8.74%; in the assay listed under Homo sapiens, 0.0946%; in assay [7], 5.38%; in [8] it was 14.3%; in assay [9] it was -20.7%.

For `Cc1ccc(N(C)C2CCN(C(=O)c3ccsc3)CC2)nn1`, the Percent Effect was -3.77% in [1]; 5.2% in assay [2]; 5.3% in assay [3]; 11.4% in [4]; 5.62% with Trypanosoma cruzi; -7.47% in assay [5]. Besides, the Percent Effect is 10.6% in assay [6]; 1.47% in the assay filed under Homo sapiens; 5.83% in [7]; 19.5% in [8]; -7.83% in [9].

For `CCc1ncnc2c1CCN(Cc1ccccn1)CC2`, the Percent Effect in assay [1] is -1.83%; in assay [2], -1.33%; in [3], -3.43%; in assay [4], -1.27%; in the assay on Trypanosoma cruzi, -5.11%; in assay [5], -11.4%. Besides, the Percent Effect in assay [6] is 0%; in the assay filed under Homo sapiens, -11.7%; in assay [7], -3.17%; in assay [8], -5.13%; in [9], -3.62%.

In the case of `Cn1ccnc1CN1CCN(CC(O)c2cccc(F)c2)CC1` (stereo not given), the Percent Effect is -1.52% in [1]; 18.2% in assay [2]; -1.07% in assay [3]; 4.38% in assay [4]; -0.49% with Trypanosoma cruzi; -1.9% in assay [5]. Also, the Percent Effect in assay [6] is 15.4%; in the assay filed under Homo sapiens, -1.78%; in assay [7] it was 6.67%; in assay [8], 18.8%; in assay [9] it was -11.3%.

Turning to `CN1CCC(Cc2cc(Nc3ncccn3)ncn2)CC1`, the Percent Effect in [1] was -1.87%; in assay [2], 6.76%; in assay [3], 11.2%; in [4], 0.0242%; in the assay with Trypanosoma cruzi it was -1.98%; in [5] it was -1.16%. For the same compound, the Percent Effect in assay [6] is 2.34%; in the assay filed under Homo sapiens it was 6.81%; in [7] it was 4.3%; in assay [8], 9.09%; in assay [9], -10.4%.

Consider `O=C1NCC[C@]12CN(Cc1ccoc1)C[C@H]2c1ccccc1`, for which the Percent Effect in assay [1] was 4.22%; in [2] it was 15.6%; in [3], 11.9%; in [4], -15.6%; with Trypanosoma cruzi, -8.38%; in assay [5] it was 1.94%. Moreover, the Percent Effect in assay [6] is 13.8%; in the assay filed under Homo sapiens it was 11%; in assay [7], 4.23%; in assay [8] it was 6.41%; in assay [9], -8.29%.

`NS(=O)(=O)CCNC(=O)c1ccc(-c2ccc(F)cc2)cc1F`: the Percent Effect in assay [1] is -4.5%; in assay [2], 5.2%; in assay [3] it was 1.86%; in assay [4], 3.08%; in the assay with Trypanosoma cruzi, -1.08%; in assay [5], 8.28%. Moreover, the Percent Effect was 24.5% in [6]; 19.2% in the assay filed under Homo sapiens; -10.8% in assay [7]; 1.24% in assay [8]; -1.11% in assay [9].

In the case of `O=C(Cc1ccccc1)N1CCC2(CC(=O)N(c3ccsc3)C2)C1` (stereo not given), the Percent Effect is -0.7% in assay [1]; 8.11% in [2]; -4.26% in assay [3]; -6.07% in assay [4]; 3.52% with Trypanosoma cruzi; 11.2% in [5]. Moreover, the Percent Effect in assay [6] is 13.8%; in the assay listed under Homo sapiens it was -6.08%; in assay [7], 14.8%; in [8], -28.1%; in assay [9] it was -3.9%.
